For 28 molecules, Potency and activity change, negative = inhibition results are on record in PubChem BioAssay (NCATS).

Inconclusive results are not listed. Unmarked numbers belong to inactive results. Calls of active or inactive are those of the source. Calls follow the shape of the dose curve; as a rule, active = well fitted curve in the direction sought with a large enough effect; inconclusive = small, poorly fitted or top-dose-only effect, or another doubt; inactive = no such curve, though single readings can be large; an effect the other way counts as inactive or inconclusive. Where a SMILES comes first, the peptide text is derived from it. The star is where a group is joined. Cbz = O=C(OCc1ccccc1)*; CH2Cl = ClC*

Assay [1] deals with CASKI. Kind of assay: Primary qHTS to identify gynecologic anti-cancer compounds using libraries of approved drugs and bioactive compounds (AID 1345084). Also: nearly all actives have a fitted effect of over 55% in size. The conditions noted are these: Gynecologic cancer cell panel viability, ATPlite luminescence, 48 h; series mostly up to 57.5 µM. Put shortly:
(§1)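 Luminescence from the ATPlite ATP-monitoring reagent indicates viable cell number; lower signal means cytotoxicity. Cells received compound 16 h after seeding and were exposed for 48 h across five concentrations.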
(In general: Quantitative high-throughput screening tests each substance at several concentrations.)

Assay [2] relates to HeLa. Described as above. The conditions noted are these: Gynecologic cancer cell panel viability, ATPlite luminescence, 48 h; series mostly up to 57.5 µM. Put shortly: as §1
A general note: In ATP-based viability assays light output follows the ATP content of the culture.

Assay [3] deals with Hek293T. The description is as above. The conditions noted are these: Gynecologic cancer cell panel viability, ATPlite luminescence, 48 h, control line for the selectivity index; series mostly up to 57.5 µM. Put shortly: as §1
Assay [4] relates to JEG-3. Described as above. The conditions noted are these: Gynecologic cancer cell panel viability, ATPlite luminescence, 48 h; series mostly up to 57.5 µM. An outline of the steps: as §1
Assay [5] deals with Es-2. Described as above. The conditions noted are these: Gynecologic cancer cell panel viability, ATPlite luminescence, 48 h; series mostly up to 57.5 µM. Put shortly: as §1
Assay [6] concerns OV90. The description is as above. The conditions noted are these: Gynecologic cancer cell panel viability, ATPlite luminescence, 48 h; series mostly up to 57.5 µM. Put shortly:
as §1

The subject of assay [7] is SKOV3. The assay is described as above. The conditions noted are these: Gynecologic cancer cell panel viability, ATPlite luminescence, 48 h; series mostly up to 57.5 µM. Put shortly:
as §1

The subject of assay [8] is Tov-21-G. The description is as above. The conditions noted are these: Gynecologic cancer cell panel viability, ATPlite luminescence, 48 h; series mostly up to 57.5 µM. An outline of the steps: as §1
For assay [9], the system named is Tov112D. The description is as above. The conditions noted are these: Gynecologic cancer cell panel viability, ATPlite luminescence, 48 h; series mostly up to 57.5 µM. An outline of the steps: as §1
Assay [10] deals with PA-1. The assay is described as above. The conditions noted are these: Gynecologic cancer cell panel viability, ATPlite luminescence, 48 h; series mostly up to 57.5 µM. Put shortly: as §1
Assay [11] in a line: qHTS assay to identify inhibitors of the type 1 interferon - major histocompatibility complex class I in skeletal muscle: Counter screen cell viability and HiBit confirmation (AID 1347412). Also: nearly all actives have a fitted effect of over 60% in size. The conditions noted are these: iHSKM muscle cells + IFN-b, HiBiT or CellTiter-Glo, 24 h. An outline of the steps:
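HLA-B*08:01–HiBiT knock-in immortalized human myoblasts (C25cl48) stimulated with 4.0 ng/ml human IFN-beta and dosed with compound in a 12-point 1:3 titration (top final 46 uM). After 24 hrs at 37 C, HiBiT lytic luminescence or CellTiter Glo ATP read out.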
% is scaled to controls: 0 for no effect and ±100 for the full control effect; potency is read from the fitted curve at half-maximal effect.

On to `CCCCCCCCn1cc(CN(CC)CC)c2cc(-c3cnc(N)nc3)ccc21`, for which the Potency entry in assay [1], in assay [2], in assay [3] and in assay [4] was “inactive” in each case.
In the case of `CCS(=O)c1nc(-c2cccc(OCc3ccccc3)c2)cc(C(F)(F)F)n1` (stereo not given), the Potency entry in [1], in assay [5], in assay [2], in assay [6], in [7] and in assay [8] was “inactive” each time. For the same molecule, the Potency result in assay [9] is “inactive”.
Regarding `C[C@@H](Nc1ncnc2[nH]c(-c3ccc(O)cc3)cc12)c1ccccc1`, the Potency in assay [1] is 22.4 µM (active). The Potency entry in [5], in assay [3], in [4], in assay [6] and in assay [10] was “inactive” in each case.
In the case of `CCc1cc(C(N)=O)ccc1-n1nc(C(C)C)c2c(-n3cnc(-c4cnn(C)c4)c3)ccnc21`, the Potency entry in assay [1], in assay [5], in [2] and in [4] was “inactive” in each case. Further, the Potency in assay [8] is 3.55 µM (active).
For `COc1cc2c(cc1NS(=O)(=O)c1ccc(Br)cc1C)n(C)c(=O)n2C`, the Potency entry in assay [1], in assay [2], in assay [4], in [10], in assay [8] and in [9] was “inactive” each time.
Consider `Cc1cc(NC(=O)c2cccc(NC(=O)/C=C/CN(C)C)c2)ccc1Nc1nccc(-c2cccnc2)n1`, for which the Potency entry in assay [5], in [2], in assay [4] and in assay [6] was “inactive” in each case.
`Fc1ccc2[nH]ccc2c1-c1nc(N2CCOCC2)c2sc(CN3CCN(CC4CC4)CC3)cc2n1`: the Potency result in assay [5], in assay [2], in assay [8] and in assay [9] was “inactive” in each case. Besides, the Potency in assay [4] is 20 µM (active).
For `COC1CC/C=C(\C)C(=O)Nc2cc(O)cc(c2)CC(C)CC(OC)C(O)C(C)/C=C(\C)C1OC(N)=O` (stereo not given), the Potency result in assay [5] and in [2] was “inactive” in each case. Further, the Potency in assay [6] is 8.91 µM (active); in assay [8], 3.98 µM (active).
As for `CCCCNc1ncc(C(=O)NCc2ccc(-n3ccnc3)cc2)c(NC2CCC(O)CC2)n1` (stereo not given), the Potency entry in [5], in assay [3] and in assay [7] was “inactive” throughout.
For the molecule `O=C(CCl)Nc1cccc(NC2=NS(=O)(=O)c3ccccc32)c1`, the Potency result in assay [5], in assay [4], in [6] and in [8] was “inactive” each time.
Consider `COc1c(C)cnc(Cn2cc(C#CCC(C)(C)O)c3c(Cl)nc(N)nc32)c1C`, for which the Potency result in [2] is “inactive”. For the same molecule, the Potency in [3] is 0.282 µM (active); in assay [10], 0.282 µM (active); in assay [7], 0.251 µM (active).
As for `COc1ccc(C#Cc2ccc(C(=O)N3CCC[C@@H](O)C3)c(F)c2)cc1`, the Potency in assay [5] is 12.6 µM (active); in [3], 14.1 µM (active); in assay [7], 8.91 µM (active); in [8], 7.08 µM (active); in [9], 8.91 µM (active). Besides, the Potency entry in assay [4] was “inactive”.
As for `CC(C)CC(=O)c1c(O)cc2c(c1O)C(CC(C)C)C1=C(O2)C(C)(C)C(=O)C(C)(C)C1=O` (stereo not given), the Potency result in assay [5], in assay [4] and in assay [6] was “inactive” in each case.
Consider `CN(C)Cc1ccc(-c2cnn3c(-c4cccc(NC(=O)c5cccc(C(F)(F)F)c5)c4)ccnc23)cc1`, for which the Potency result in [5], in [2], in assay [10], in [8] and in assay [9] was “inactive” each time.
As for `C/C(=N\N=C(N)N)c1cc(NC(=O)CCCCCCCCC(=O)Nc2cc(/C(C)=N/N=C(N)N)cc(/C(C)=N/N=C(N)N)c2)cc(/C(C)=N/N=C(N)N)c1`, the Potency result in assay [1], in assay [2], in assay [3], in assay [4] and in assay [9] was “inactive” each time.
As for `C=C(C)C(=O)O[C@H]1C[C@@](C)(O)C2(O)CCC(C)(/C=C3/OC(=O)C(COC)=C31)O2` (stereo not given in full), the results for the Potency in assay [5], in assay [10] and in assay [8] were 11.2 µM (active), 10 µM (active) and 10 µM (active), respectively. For the same molecule, the Potency result in assay [2] is “inactive”.
`COc1cc(-n2cnc3cc(-c4ccc(Cl)cc4)sc3c2=O)ccc1OCCN1CCCC1`: the Potency result in assay [2], in assay [4] and in assay [8] was “inactive” each time. The Potency in assay [10] is 22.4 µM (active).
Turning to `COCCNCc1ccc(-c2cc3nccc(Oc4ccc(NC(=O)C5(C(=O)Nc6ccc(F)cc6)CC5)cc4F)c3s2)nc1`, the Potency entry in assay [5] is “inactive”. In addition, in assay [11] (Viability), the Potency is 31.3 µM (active).
As for `CN(C)C(=O)COC(=O)c1cc(-c2ccc(C3CCNCC3)cc2)c2ccc(-c3ccc(C(F)(F)F)cc3)cc2c1`, the Potency entry in assay [5], in [3] and in assay [4] was “inactive” throughout.
Turning to `Nc1ncnc2c1c(-c1ccc(Oc3ccccc3)cc1)nn2[C@@H]1CCCNC1`, the Potency entry in assay [2], in assay [4] and in assay [8] was “inactive” throughout. Further, the Potency in [10] is 25.1 µM (active).
Take `O=C(Nc1ccnc(NC(=O)C2CC2)c1)c1c(Cl)cccc1Cl`: the figures for the Potency in [5], in assay [2] and in [10] were 22.4 µM (active), 17.8 µM (active) and 15.8 µM (active), respectively. For the same molecule, the Potency result in assay [7] is “inactive”.
Turning to `COC(C)(C)CCn1nc(Nc2c(C)cccc2C)c2cnc(Nc3ccc(OCCN4CCCC4)c(F)c3)nc21`, the Potency is 15.8 µM (active) in assay [5]; 14.1 µM (active) in assay [6]; 2.82 µM (active) in assay [10]; 15.8 µM (active) in assay [7]; 1.78 µM (active) in assay [8]; 15.7 µM (active) in assay [11] (HiBiT). Also, the Potency entry in assay [9] is “inactive”.
As for `CC(C)C[C@H](NC(=O)CNC(=O)OCc1ccccc1)C(=O)N[C@@H](Cc1ccccc1)C(=O)CCl` (Cbz-Gly-Leu-Phe-CH2Cl), the Potency entry in assay [1], in assay [2] and in assay [6] was “inactive” each time.
`C=CC(=O)Nc1cccc(Nc2nc(Nc3ccc(OCCOC)cc3)ncc2F)c1`: the Potency in assay [2] was 11.2 µM (active); in assay [10] it was 10 µM (active); in assay [7], 2.82 µM (active); in assay [9] it was 4.47 µM (active). The Potency result in assay [4] is “inactive”.
Consider `CCn1c(-c2nonc2N)nc2c(C#CC(C)(C)O)ncc(OCC3CCCNC3)c21` (stereo not given), for which the Potency entry in [5], in [2], in assay [4] and in assay [9] was “inactive” throughout. Also, the Potency in assay [10] is 28.2 µM (active).
On to `COc1ccc(-c2ccc3c(N4CCOCC4C)nc(N4CCOCC4C)nc3n2)cc1CO` (stereo not given), for which the Potency was 0.282 µM (active) in [5], 0.316 µM (active) in [3], 0.282 µM (active) in [10] and 0.251 µM (active) in assay [8]. Moreover, the Potency result in assay [4] was “inactive”.
As for `COc1cc(CCc2cc(NC(=O)c3ccc(N4CC(C)NC(C)C4)cc3)n[nH]2)cc(OC)c1` (stereo not given), the Potency entry in assay [1], in assay [4] and in assay [9] was “inactive” in each case.
Take `C=CC(=O)Nc1ccc2ncnc(Nc3cccc(Br)c3)c2c1`: the Potency entry in [2], in assay [3] and in [6] was “inactive” each time. Moreover, in assay [8], the Potency was 10 µM (active). Also, in assay [11] (Viability, at 45.9 µM (top of the series)), the activity change, negative = inhibition was -0.162%.
